Active and inactive are the calls of the source. The calls were made as follows: active = hit-call score of the fitted dose curve at least 0.9, where 1 is the maximum; inactive = score below 0.9.
Key:
[1] = ATG_AP_1_CIS: Attagene CIS-FACTORIAL HepG2 Assay for human Activator Protein 1 (AP-1) (AID 2282931); conditions: HepG2 Attagene cis-factorial AP-1 reporter mRNA; actives raise or lower the signal
In short: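 HepG2, transient cis-reporter transfection; 24 h; readout RT-PCR/CE fluorescence; DMSO baseline, gain and loss fitted.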

[2] = ATG_AP_2_CIS: Attagene CIS-FACTORIAL HepG2 Assay for human Activator Protein 2 (AP-2) (AID 2282932); conditions: HepG2 AP-2 cis-reporter, Attagene transcription factor profiling; actives raise or lower the signal
In short: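 HepG2 cells were transiently transfected with multiple cis-promoter reporter transcription units and dosed for 24 h. Reporter mRNA was measured by RT-PCR with capillary electrophoresis fluorescence; bidirectional fits relative to DMSO baseline.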

[3] = ATG_BRE_CIS: Attagene CIS-FACTORIAL HepG2 Assay for human Bone Morphogenetic Protein (BMP) Response Element (BRE) (AID 2282933); conditions: HepG2 BMP response element reporter, Attagene transcription factor profiling; actives raise or lower the signal
In short: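 Multiplexed cis-reporter assay, HepG2, 24 h exposure. mRNA from reporter units quantified via RT-PCR/CE; DMSO baseline; bidirectional curve fit.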

[4] = target: Retinoic acid receptor alpha (Homo sapiens) (UniProt P10276); test: ATG_DR5_RAR_CIS: Attagene CIS-FACTORIAL HepG2 Assay for human Retinoic Acid Receptor Alpha (RARE), DR5 submotif (AID 2282934); conditions: HepG2 Attagene cis-factorial RARE DR5 reporter, mRNA; actives raise or lower the signal;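 as to AC50: reporter responds to endogenous RAR alpha beta and gamma in HepG2 not RARA alone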
Retinoic acid receptor alpha (Homo sapiens), sequence (P10276 whole entry, looked up): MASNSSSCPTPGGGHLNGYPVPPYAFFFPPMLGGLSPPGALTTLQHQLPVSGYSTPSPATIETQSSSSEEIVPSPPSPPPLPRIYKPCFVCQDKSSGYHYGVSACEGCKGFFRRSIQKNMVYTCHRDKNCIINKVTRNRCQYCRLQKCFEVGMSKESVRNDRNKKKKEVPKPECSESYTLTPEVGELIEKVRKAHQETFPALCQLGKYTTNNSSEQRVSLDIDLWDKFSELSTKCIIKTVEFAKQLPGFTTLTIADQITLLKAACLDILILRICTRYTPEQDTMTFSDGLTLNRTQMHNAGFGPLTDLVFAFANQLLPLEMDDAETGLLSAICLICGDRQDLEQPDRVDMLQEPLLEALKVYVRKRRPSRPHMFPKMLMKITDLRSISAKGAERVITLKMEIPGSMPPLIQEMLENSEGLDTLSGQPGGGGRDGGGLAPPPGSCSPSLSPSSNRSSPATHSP
In short: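 Endpoint fitted in both directions relative to DMSO as negative control. It reflects DR5 cis-element reporter mRNA induction in transiently transfected HepG2 cells, measured 24 h after dosing through RT-PCR and fluorescent capillary electrophoresis.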

[5] = target: Transcription factor E2F1 (Homo sapiens) (UniProt Q01094); test: ATG_E2F_CIS: Attagene CIS-FACTORIAL HepG2 Assay for human E2F Transcription Factor 1 (AID 2282935); conditions: HepG2 Attagene cis-reporter, E2F reporter RNA transcripts; actives raise or lower the signal
Transcription factor E2F1 (Homo sapiens), sequence (Q01094 whole entry, looked up): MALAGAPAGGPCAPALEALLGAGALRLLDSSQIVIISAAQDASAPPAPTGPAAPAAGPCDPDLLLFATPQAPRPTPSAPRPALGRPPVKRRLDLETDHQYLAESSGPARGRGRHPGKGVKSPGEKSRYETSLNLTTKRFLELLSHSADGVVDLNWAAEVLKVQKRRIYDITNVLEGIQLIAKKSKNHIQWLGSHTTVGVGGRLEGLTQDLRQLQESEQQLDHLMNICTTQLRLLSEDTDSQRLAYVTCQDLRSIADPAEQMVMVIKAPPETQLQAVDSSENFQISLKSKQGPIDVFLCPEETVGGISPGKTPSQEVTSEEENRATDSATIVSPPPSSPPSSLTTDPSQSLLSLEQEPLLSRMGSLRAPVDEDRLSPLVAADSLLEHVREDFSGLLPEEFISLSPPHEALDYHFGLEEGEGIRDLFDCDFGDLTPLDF
In short: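 HepG2 cells transiently transfected with multiplexed cis-element reporter units, dosed for 24 h. Reporter mRNA measured by RT-PCR, 6-FAM primer-extension labeling, HpaI digestion and capillary electrophoresis; bidirectional fit versus DMSO baseline.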

[6] = ATG_E_Box_CIS: Attagene CIS-FACTORIAL HepG2 Assay for human Enhancer Box (E-box) (AID 2282936); conditions: HepG2 E-box cis-reporter transcription, actives raise or lower the signal
In short: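 HepG2 cells transiently transfected with multiplexed cis-element reporter units sensing endogenous transcription factor activity; 24 h compound exposure. Reporter mRNA measured by RT-PCR, 6-FAM primer extension, HpaI digestion and capillary electrophoresis; bidirectional fit versus DMSO.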

[7] = ATG_M_61_CIS: Attagene CIS-FACTORIAL HepG2 Assay for M61 Transcription Factor (Internal Marker) (AID 2282937); conditions: HepG2 Attagene CIS-FACTORIAL M61 internal marker reporter; actives raise or lower the signal
In short: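 Transfect HepG2 with MRTUs; dose 24 h; isolate RNA; reverse-transcribe with DNase I treatment; PCR-amplify, FAM-label and cut with HpaI for 2 h at 37 C; resolve by CE. Bidirectional fitting against DMSO.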

[8] = ATG_EGR_CIS: Attagene CIS-FACTORIAL HepG2 Assay for human Early Growth Response 1 (EGR1) (AID 2282938); conditions: HepG2 Attagene CIS-FACTORIAL EGR reporter mRNA; actives raise or lower the signal
In short: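 After a 24 h treatment of transiently transfected HepG2 cells, total RNA was reverse-transcribed and reporter sequences PCR-amplified, labelled and run on capillary electrophoresis. Reporters sit under cis-regulatory promoters sensing endogenous factors.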

[9] = ATG_M_19_CIS: Attagene CIS-FACTORIAL HepG2 Assay for M19 Transcription Factor (Internal Marker) (AID 2282939); conditions: HepG2 Attagene CIS-FACTORIAL M19 internal marker reporter; actives raise or lower the signal
In short: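 Signals come from fluorescence of labelled reporter-specific PCR fragments resolved by capillary electrophoresis, following 24 h treatment of HepG2 cells transfected with cis-promoter reporter units; activity was fitted in both directions relative to DMSO.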

[10] = ATG_Ets_CIS: Attagene CIS-FACTORIAL HepG2 Assay for human Erythroblast Transformation Specific (ETS) (AID 2282941); conditions: HepG2 ETS cis-reporter transcription, actives raise or lower the signal
In short: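 Steps: transfect HepG2 with multiple reporter units; treat compound 24 h; isolate RNA, DNase-treat, reverse-transcribe; PCR-amplify, label with 6-FAM, digest with HpaI; separate by capillary electrophoresis. Activity fitted both directions versus DMSO.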

[11] = target: Hepatocyte nuclear factor 3-beta (Homo sapiens) (UniProt Q9Y261); test: ATG_FoxA2_CIS: Attagene CIS-FACTORIAL HepG2 Assay for human Forkhead box A2 (FOXA2) (AID 2282942); conditions: HepG2 cis-reporter transcription factor activity, 24 h; actives raise or lower the signal
Hepatocyte nuclear factor 3-beta (Homo sapiens), sequence (Q9Y261 whole entry, looked up): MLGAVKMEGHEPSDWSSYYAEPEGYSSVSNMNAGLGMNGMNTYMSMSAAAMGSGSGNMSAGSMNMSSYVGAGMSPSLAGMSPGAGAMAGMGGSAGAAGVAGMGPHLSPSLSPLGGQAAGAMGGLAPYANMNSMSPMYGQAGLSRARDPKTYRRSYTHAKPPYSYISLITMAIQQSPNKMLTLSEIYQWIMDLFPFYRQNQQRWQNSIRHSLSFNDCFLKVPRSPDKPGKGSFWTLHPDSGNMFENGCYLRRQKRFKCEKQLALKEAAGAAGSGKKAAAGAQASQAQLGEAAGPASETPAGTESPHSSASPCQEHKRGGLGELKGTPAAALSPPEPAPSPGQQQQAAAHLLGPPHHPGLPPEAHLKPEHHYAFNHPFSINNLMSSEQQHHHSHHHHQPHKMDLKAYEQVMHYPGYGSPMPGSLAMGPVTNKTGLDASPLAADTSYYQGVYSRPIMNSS
In short: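 24 h dosing of HepG2 bearing cis-reporter constructs; mRNA readout by RT-PCR/CE fluorescence; bidirectional fit, DMSO baseline.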

[12] = ATG_FoxO_CIS: Attagene CIS-FACTORIAL HepG2 Assay for human Forkhead box O (FoxO) (AID 2282943); conditions: HepG2 Attagene cis-reporter, FoxO element, mRNA; actives raise or lower the signal
In short: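 Values reflect reporter mRNA induction or loss in HepG2 cells 24 h post-dosing, fitted bidirectionally with DMSO as negative control and baseline. Detection used RT-PCR and fluorescence capillary electrophoresis.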

[13] = ATG_GATA_CIS: Attagene CIS-FACTORIAL HepG2 Assay for human GATA Binding Protein (AID 2282944); conditions: HepG2 GATA cis-element reporter, Attagene multiplex mRNA; actives raise or lower the signal
In short: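 After transfecting HepG2 cells with multiple cis-regulated reporter units, chemicals are dosed for 24 h; isolated RNA undergoes RT-PCR and fluorescent labeling before capillary electrophoresis, with activity expressed against DMSO.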

[14] = ATG_GLI_CIS: Attagene CIS-FACTORIAL HepG2 Assay for human Zinc Finger Protein GLI1 (AID 2282945); conditions: HepG2, Attagene cis-factorial reporter mRNA, GLI element; actives raise or lower the signal
In short: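 HepG2 cells transiently transfected with cis-promoter multiplexed reporter units report endogenous transcription factor activity. After 24 h chemical exposure, reporter mRNA was quantified by RT-PCR, 6-FAM labelling, HpaI digestion and capillary electrophoresis, with bidirectional fitting against DMSO.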

[15] = target: Bile acid receptor (Homo sapiens) (UniProt Q96RI1); test: ATG_IR1_CIS: Attagene CIS-FACTORIAL HepG2 Assay for human Nuclear Receptor Subfamily 1 Group H Member 4 (NR1H4), IR1 submotif (AID 2282946); conditions: IR1 reporter transcription, actives raise or lower the signal
Bile acid receptor (Homo sapiens), sequence (Q96RI1 whole entry, looked up): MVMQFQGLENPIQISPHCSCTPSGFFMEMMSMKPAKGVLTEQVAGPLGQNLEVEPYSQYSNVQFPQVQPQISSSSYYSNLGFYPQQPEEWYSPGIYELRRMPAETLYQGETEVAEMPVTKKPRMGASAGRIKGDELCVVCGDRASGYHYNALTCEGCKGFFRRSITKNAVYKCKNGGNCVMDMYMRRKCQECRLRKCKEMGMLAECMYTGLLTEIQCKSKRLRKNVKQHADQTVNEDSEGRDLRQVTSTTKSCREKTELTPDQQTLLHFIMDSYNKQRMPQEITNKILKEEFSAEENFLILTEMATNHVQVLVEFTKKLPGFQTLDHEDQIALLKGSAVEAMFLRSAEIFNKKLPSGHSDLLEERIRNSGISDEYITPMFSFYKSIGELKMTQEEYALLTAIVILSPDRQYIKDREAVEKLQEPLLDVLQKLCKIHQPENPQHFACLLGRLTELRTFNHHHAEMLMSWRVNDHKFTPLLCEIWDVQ
In short: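 Transient MRTU transfection, HepG2; 24 h dosing; RNA → RT-PCR → 6-FAM primer extension → HpaI digest → capillary electrophoresis fluorescence. Gain/loss of signal fitted relative to DMSO.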

[16] = ATG_GRE_CIS: Attagene CIS-FACTORIAL HepG2 Assay for human Glucocorticoid Response Elements (GRE) (AID 2282947); conditions: HepG2 GRE cis-reporter, Attagene multiplex mRNA; actives raise or lower the signal
In short: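 HepG2 cells transiently transfected with multiple cis-promoter reporter units measure endogenous TF activity; 24 h compound exposure. Reporter mRNA quantified by RT-PCR, FAM labelling, HpaI digestion and capillary electrophoresis; bidirectional fit vs DMSO baseline.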

[17] = ATG_ISRE_CIS: Attagene CIS-FACTORIAL HepG2 Assay for human Interferon Regulatory Factor 1 (IRF1) binding to an Interferon-Stimulated Response Element (ISRE) (AID 2282948); conditions: HepG2 ISRE cis-reporter (Attagene), mRNA transcription readout; actives raise or lower the signal
In short: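 Transfected HepG2 (multiple reporter transcription units, cis elements) dosed 24 h. RNA → oligo(dT) RT → PCR → 6-FAM primer extension → HpaI → CE. DMSO = negative control/baseline.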

[18] = ATG_M_06_CIS: Attagene CIS-FACTORIAL HepG2 Assay for M06 Transcription Factor (Internal Marker) (AID 2282950); conditions: HepG2 Attagene CIS-FACTORIAL M06 internal marker reporter; actives raise or lower the signal
In short: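 HepG2 liver cells, 24 h exposure. Reporter transcripts from transfected cis-element constructs quantified by RT-PCR/capillary electrophoresis fluorescence. Bidirectional curve fit against DMSO.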

[19] = ATG_M_32_CIS: Attagene CIS-FACTORIAL HepG2 Assay for M32 Transcription Factor (Internal Marker) (AID 2282949); conditions: HepG2 Attagene cis-factorial M32 reporter, mRNA; actives raise or lower the signal;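 also: background control marker of the multiplexed CIS panel rather than a real target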
In short: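 Internal background marker read-out: RT-PCR/capillary electrophoresis fluorescence of reporter transcripts from transiently transfected HepG2 cells after 24 h chemical exposure. Activity fitted bidirectionally relative to DMSO negative control.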

[20] = ATG_ERE_CIS: Attagene CIS-FACTORIAL HepG2 Assay for Estrogen Response Element (ERE) (AID 2282940); conditions: HepG2 ERE cis-reporter, Attagene RNA transcript; actives raise or lower the signal
In short: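 Fluorescence of capillary-separated, FAM-labelled reporter cDNA fragments indicates reporter mRNA levels in HepG2 cells exposed to chemicals for 24 h. Transient transfection with cis-regulated units; data fitted in both directions against DMSO.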

Measured: AC50

CNC(=O)N(C)c1nc2ccccc2s1
active: [11] 26.8 µM
not listed: [19] | [20]
inactive: all other assays above

CCOP(=S)(OCC)OP(=S)(OCC)OCC
not listed: [18] | [20]
inactive: all other assays above

CC(C=O)Cc1ccc2c(c1)OCO2 (centres undefined)
not listed: [19] | [20]
inactive: all other assays above

CCOP(=S)(OCC)O/N=C(\C#N)c1ccccc1
active: [1] 42.3 µM | [3] 31.6 µM
not listed: [13] | [20]
inactive: all other assays above

CCCCOP(=O)(CCCC)OCCCC
not listed: [9] | [20]
inactive: all other assays above

Clc1ccc(C(Cl)(Cl)Cl)cn1
active: [20] 2.86 µM
not listed: [13]
inactive: all other assays above

O=[N+]([O-])c1cccc2ccccc12
not listed: [13] | [15] | [16]
inactive: all other assays above

O=c1[nH]c2ccccc2n1C1CCN(CCCC(c2ccc(F)cc2)c2ccc(F)cc2)CC1
active: [4] 5.87 µM | [20] 4.17 µM | [17] 3.71 µM
not listed: [9] | [18]
inactive: all other assays above

— PubChem BioAssay (EPA / NIEHS)
